Target: T1, Serine/threonine-protein kinase Nek2 (Homo sapiens) (UniProt P51955)
T1 sequence (whole entry): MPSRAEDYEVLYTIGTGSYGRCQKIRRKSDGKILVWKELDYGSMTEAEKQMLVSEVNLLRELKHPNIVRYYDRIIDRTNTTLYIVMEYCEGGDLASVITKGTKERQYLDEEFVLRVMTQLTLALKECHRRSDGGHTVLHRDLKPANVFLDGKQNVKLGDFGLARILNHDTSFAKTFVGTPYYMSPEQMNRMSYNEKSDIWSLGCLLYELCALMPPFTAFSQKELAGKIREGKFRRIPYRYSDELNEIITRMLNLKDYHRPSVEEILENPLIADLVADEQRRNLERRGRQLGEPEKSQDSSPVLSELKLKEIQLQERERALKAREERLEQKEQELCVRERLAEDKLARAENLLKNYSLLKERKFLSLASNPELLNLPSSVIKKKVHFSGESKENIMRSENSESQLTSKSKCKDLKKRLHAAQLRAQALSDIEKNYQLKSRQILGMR
Conditions: at 1 µM

Structure (SMILES)	residual activity
O=c1cc(-c2cccc3c2Sc2ccccc2S3)oc(N2CCOCC2)c1	96%
C[C@@H](N)[C@H]1CC[C@H](C(=O)Nc2ccncc2)CC1	120%
Cc1nc(-c2ccccc2)c(-c2ccncc2)o1	103%
CCC(=O)Nc1ccc2ncnc(Nc3cccc(Br)c3)c2c1	73%
Cn1cnc2cc3c(Nc4cccc(Br)c4)ncnc3cc21	87%
CC(C)n1cnc2/c(=N/c3cccc(Cl)c3)nc(NCCO)[nH]c21	85%
Oc1c2ccccc2c2c3c(cccc13)N=N2	86%
COc1cc2ncnc(Nc3ccc(O)c(Br)c3)c2cc1OC	73%
N#C/C(=C(\N)Sc1ccc(N)cc1)c1ccccc1C(F)(F)F	93%
CCOc1cc2ncnc(Nc3cccc(Br)c3)c2cc1OCC	77%
O=C1NC(=O)c2c1c1c3ccccc3[nH]c1c1[nH]c3cc(Br)ccc3c21	91%
CC#CC(=O)Nc1cc2c(Nc3ccc(F)c(Cl)c3)ncnc2cn1	73%
NC(=O)c1ccc2[nH]c(-c3ccc(Oc4ccc(Cl)cc4)cc3)nc2c1	82%
O=C(Nc1cccc(Nc2nccc(Nc3cccc(C(F)(F)F)c3)n2)c1)C1CC1	94%
O=c1c2ccccc2[nH]c(=S)n1CCN1CCC(=C(c2ccc(F)cc2)c2ccc(F)cc2)CC1	86%
Ic1cccc(CSc2nnc(-c3ccncc3)o2)c1	88%
O=C1NC(=O)/C(=C/c2ccc3c(c2)OC(F)(F)O3)S1	97%
Cc1ccc(NC2=CC(=O)c3sc(C)nc3C2=O)cc1	91%
CC(=O)O/N=C1\C(=C2\C(=O)Nc3cc(Br)ccc32)Nc2ccccc21	101%

From ChEMBL document CHEMBL2218924, “A broad activity screen in support of a chemogenomic map for kinase signalling research and drug discovery” (Biochem J, 2013)
